# Source: ChEMBL document CHEMBL3988442, “University of Dundee, Small-Polar-MMV Screening Library” (2021)
# The campaign covered roughly 48,000 compounds. About 13,000 (27%) showed an effect of 50% or more. The list shows a part of the results.
# Tested on: Wolbachia pipientis
# Assay: Anti-Wolbachia Cell-Based Screen
# Type: functional
# Design: scale not given: in the data most compounds retested in dose-response had high values
# Conditions: 5 µM
row,Compound,Percent Effect
1,O=C(O)C1(Cc2cc(-c3ccccc3F)no2)CCOCC1,118.9%
2,NC(=O)c1ccc(N2CCCCC2)c(NC(=O)c2cc(Br)ccc2Cl)c1,10.69%
3,COc1ccc(CN(C)CC2(O)CCNC2)cc1 (configuration not stated),119.3%
4,CCn1nc(CC(C)C)cc1C(=O)NCC(F)(F)F,127.5%
5,CN(C)c1ccc(CN2CCC(C(O)Cc3ccccc3)CC2)cn1 (configuration not stated),1.983%
6,O=C(O)C(F)(F)F.c1csc(CNCC2COCc3c(-c4ccoc4)nnn3C2)n1 (configuration not stated),7.766%
7,NC(=O)c1ccc(N2CCN(Cc3ccc(F)cc3Cl)CC2)nn1,4.526%
8,O=C(c1ccco1)N1C(CN2CCOCC2)[C@]2(O)CC[C@H]1CC2 (some centres not stated),107%
9,CC1CCCN(C(=O)NCC(F)F)C1 (configuration not stated),-0.801%
10,CCOc1ccccc1C(CC(=O)Nc1ccccc1F)NC(C)=O (configuration not stated),-7.406%
11,COCCn1ccc(=O)c(OCC(=O)Nc2cccc(C(C)=O)c2)c1C,6.255%
12,O=C(C1COCCO1)N1CCN(CC(F)(F)F)c2ccccc21 (configuration not stated),122.9%
13,CCN1CCCN(S(=O)(=O)c2cc3ccccc3o2)CC1,-2.661%
14,Cc1noc(C)c1CN1CCc2ncnc(-c3cccnc3)c2CC1.O=C(O)C(F)(F)F.O=C(O)C(F)(F)F,104.6%
15,CNC(=O)CS(=O)(=O)C1CCN(S(=O)(=O)C2CC2)CC1,-8.784%
16,Cc1nc[nH]c1C(=O)N1CC[C@@H](NC(=O)c2ccccn2)[C@H](O)C1,-7.66%
17,CC(C)C1CN(S(=O)(=O)Cc2cccc(C#N)c2)CCS1 (configuration not stated),-6.809%
18,Cc1cc(C(=O)NCc2ccc(-c3n[nH]cc3C(=O)N(C)C)cc2)on1,136.2%
19,COCC1CN(C(=O)Cc2ccccn2)Cc2c1cnn2CC1CC1.O=C(O)C(F)(F)F.O=C(O)C(F)(F)F (configuration not stated),-11.65%
20,Cc1ccc(S(=O)(=O)N2CC(C)Oc3ncccc32)c(C)c1 (configuration not stated),-17.54%
21,Cn1cc(Cl)c(C(=O)N2CCC(N3CCc4ccccc4C3)CC2)n1,3.443%

row,Compound,Percent Effect
1,O=C(CCC(=O)N1CCOCC1c1ccccc1)c1cccs1 (configuration not stated),-0.4955%
2,O=S(=O)(NCCc1c[nH]c2ccc(F)cc12)C1CCOCC1,-14.21%
3,Cc1cc(NCC2(O)CCOCC2)c2ccccc2n1,18.91%
4,CCc1nc(C2CCCN(C(=O)c3ccc4[nH]cnc4c3)C2)no1 (configuration not stated),87.55%
5,Cc1nnc(CN(C)CCCOc2cccc(Cl)c2)o1,-9.851%
6,COc1cc2c(nn1)CCN(Cc1noc(CC(C)C)n1)C2,-12.11%
7,O=C(NC1CCCCC1)N1CCn2c(nnc2C2CCCN2)C1 (configuration not stated),120.9%
8,O=C(O)C(F)(F)F.c1cc(CN2CCC3(CCOCC3COCC3CC3)CC2)co1 (configuration not stated),-40.89%
9,CC(C)[C@@H]1CN(Cc2ccccn2)C[C@H]1NS(=O)(=O)N(C)C,-0.7917%
10,Cc1cc(C(=O)N2C[C@@H]3COC[C@]3(c3nnc(C4CC4)o3)C2)on1,-20.3%
11,COc1ccccc1[C@@H]1CN(Cc2ccncc2)C[C@H]1C(=O)O,-10.92%
12,CN(C)C(=O)CCC1CCCN(Cc2cccc(-c3ccccn3)c2)C1 (configuration not stated),9.493%
13,O=S(=O)(c1ccc(Cl)cc1)N1CCOC[C@H](Oc2cnccn2)C1,-1.113%
14,Cc1c[nH]nc1C1CCN(C(=O)C2CCCC2)C1 (configuration not stated),108.3%
15,CC(C)C1CN(C(=O)c2cc(C3CC3)n[nH]2)CCC(=O)N1CC1CC1 (configuration not stated),29.09%
16,Cc1ccc(C(=O)N2C[C@@H]3CC[C@H](C2)N(CC2CCC2)C3)s1,-1.222%
17,COc1ccc(CN2C[C@@H]3CN(Cc4cccnc4)CCO[C@@H]3C2)cc1.O=C(O)C(F)(F)F.O=C(O)C(F)(F)F.O=C(O)C(F)(F)F,13.72%
18,COc1ccc(OC)c(C(C)Nc2nc3c(C)nn(C)c3c(=O)n2C)c1 (configuration not stated),-10.12%
19,c1ccc(CN2CCC(CNc3ncnc4c3CCNCC4)CC2)cc1,97.41%
20,Cc1n[nH]c(C)c1CCCN(C)Cc1c[nH]nc1-c1ccc(F)cc1,-0.8434%
21,COc1ccc(N(C)C(=O)c2ccc(Cl)c(S(C)(=O)=O)c2)cn1,-5.224%

row,Compound,Percent Effect
1,Cn1cc(C(=O)CC2CCCN2C(=O)c2ccncc2F)cn1 (configuration not stated),96.19%
2,Cc1cnn(C(C)C2CC2)c1NC(=O)c1ccco1 (configuration not stated),-0.6057%
3,c1cc(CN2CCCC(c3ccnc4nccn34)C2)ccn1 (configuration not stated),150%
4,CC(C)N1CCC(O)(CNC(=O)CC2OCCc3ccccc32)CC1 (configuration not stated),-11.76%
5,O=C(O)CC(O)(CC(=O)O)C(=O)O.c1cnc2[nH]nc(C3CCN(Cc4ccsc4)CC3)c2c1,113.3%
6,COCC(=O)N1CCN(Cc2coc(-c3cccc(F)c3)n2)CC1,-10.41%
7,O=C(O)c1ccc(-c2cscn2)cc1,-4.979%
8,O=C(O)C(F)(F)F.O=C1N(CC2CC2)CCC12CCN(CC1CC1)CC2,11.64%
9,Cc1ncsc1C(=O)NC1CCN(Cc2ccc(C#N)cc2)CC1,-12.71%
10,Cc1nccnc1N1CCC(Cc2ccccc2Cl)(C(=O)O)CC1,4.229%
11,O=C(c1cn(CC(=O)N2CCc3[nH]cnc3C2)c2ccccc12)C1CC1,1.32%
12,CC(C)CCC(=O)N1CCN(C(=O)c2ccc(-n3cccn3)cc2)CC1,-3.976%
13,Cc1ccccc1Oc1ncccc1CNC1CCC1,-4.424%
14,CN(Cc1cscn1)Cc1cc2c(cc1Br)OCO2,7.123%
15,O=C(O)C(F)(F)F.O=S(=O)(C1CC1)N1Cc2[nH]nc(COCC3CC3)c2C1,-8.849%
16,CCN1CC2(CC1=O)CN(C(=O)COC)CCN(S(C)(=O)=O)C2 (configuration not stated),-10.66%
17,Cl.NC(CC1CCCC1)c1ccccc1 (configuration not stated),-1.351%
18,COc1ccc(C2CCCN2C(=O)CCNc2ncccn2)cc1 (configuration not stated),1.66%
19,CN(CCC(C)(C)O)C(=O)C1CCC(=O)N(Cc2ccc(Cl)cc2)C1 (configuration not stated),-7.945%
20,Cc1ccc(C)c(CS(=O)(=O)CC(=O)Nc2ccc(F)cc2F)c1,-7.067%
